Inconclusive results are not listed. A number with no mark means an inactive call. Calls of active or inactive are those of the source. The call rests on the fitted dose curve; in most records, active means well fitted curve in the direction sought with a large enough effect in the repeat runs; inconclusive means weak or mixed curves; inactive means no such curve, though single readings can be large; an effect the other way counts as inactive or inconclusive.

31 compounds from PubChem BioAssay (Tox21) can be followed below.

The target of assay [1] is Cytochrome P450 2C19 (Homo sapiens) (UniProt P33261). Description: Cytochrome P450 Family 2 Subfamily C Member 19 (CYP2C19) small molecule antagonists: luciferase reporter qHTS assay (AID 1671197). Further: nearly all actives have a fitted effect of over 65% in size. As to conditions: P450-Glo CYP2C19 enzyme, luciferin luminescence, 1 h; series mostly up to 115 µM. A digest of the protocol: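 P450-Glo CYP2C19 system: enzyme-substrate mix with compound 10 min at room temperature, then NADPH regeneration solution, 1 h at 37C. Proluciferin-to-luciferin conversion detected by luminescence after 20 min with detection reagent; ketoconazole as positive control.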
(In general: Reporter assays use an easily measured gene product as a stand-in for the process of interest.)

Assay [2] addresses Cytochrome P450 2C9 (Homo sapiens) (UniProt P11712). Description: Cytochrome P450 Family 2 Subfamily C Member 9 (CYP2C9) small molecule antagonists: luciferase reporter qHTS assay (AID 1671198). Further: nearly all actives have a fitted effect of over 50% in size. The following applies: P450-Glo CYP2C9 enzyme assay, luciferin luminescence; series mostly up to 53 µM. A digest of the protocol: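 P450-Glo proluciferin substrate with CYP2C9 enzyme; 10 min RT preincubation, then NADPH regeneration 1 h at 37C; luciferin detection reagent 20 min RT, luminescence in relative luminescence units.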

The target in assay [3] is Cytochrome P450 1A2 (Homo sapiens) (UniProt P05177). Description: Cytochrome P450 Family 1 Subfamily A Member 2 (CYP1A2) small molecule antagonists: luciferase reporter qHTS assay (AID 1671199). Further: nearly all actives have a fitted effect of over 50% in size. The following applies: P450-Glo CYP1A2 enzyme, luciferin luminescence, 1 h; series mostly up to 53 µM. Summed up:
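CYP1A2 turnover of a luminogenic substrate was quantified after 1 h with NADPH regeneration at room temperature. Furafylline served as positive control.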

The target in assay [4] is Voltage-gated inwardly rectifying potassium channel KCNH2 (Homo sapiens) (UniProt Q12809). Briefly: Human Ether-a-go-go-Related Gene (hERG) channel small molecule antagonists: fluorescence cell-based qHTS assay (AID 1671200). Further: nearly all actives have a fitted effect of over 50% in size.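 On activity change, negative = inhibition: hERG-expressing U2OS cells given a thallium stimulus after FluxOR II dye loading.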 The following applies: hERG-U2OS cells, FluxOR thallium flux fluorescence; series mostly up to 76.8 µM. Summed up: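 Read-out: thallium influx as a surrogate for potassium, tracked as fluorescence (480 nm ex/540 nm em) every second for 2 min after Stimulus Buffer addition in dye-loaded hERG-U2OS cells.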
On the technique in general: The hERG channel carries a current that helps repolarise heart muscle cells.

Assay [5] deals with Cytochrome P450 3A4 (Homo sapiens) (UniProt P08684). Briefly: Cytochrome P450 Family 3 Subfamily A Member 4 (CYP3A4) small molecule antagonists: luciferase reporter qHTS assay (AID 1671201). Further: nearly all actives have a fitted effect of over 50% in size. As to conditions: P450-Glo CYP3A4 enzyme, luciferin luminescence, 1 h; series mostly up to 115 µM. Summed up:
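Luminescent readout (RLU) proportional to CYP3A4 activity, from luciferin generated off a proluciferin substrate. Enzyme–substrate mix plus compound 10 min at room temp, NADPH regeneration 1 h, detection reagent 20 min.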
On the % scale 0 is the no-effect control and ±100 the full control effect; potency means the concentration at half of the fitted maximal effect.

Chain of Cytochrome P450 2C19 (Homo sapiens) (P33261 whole entry, looked up): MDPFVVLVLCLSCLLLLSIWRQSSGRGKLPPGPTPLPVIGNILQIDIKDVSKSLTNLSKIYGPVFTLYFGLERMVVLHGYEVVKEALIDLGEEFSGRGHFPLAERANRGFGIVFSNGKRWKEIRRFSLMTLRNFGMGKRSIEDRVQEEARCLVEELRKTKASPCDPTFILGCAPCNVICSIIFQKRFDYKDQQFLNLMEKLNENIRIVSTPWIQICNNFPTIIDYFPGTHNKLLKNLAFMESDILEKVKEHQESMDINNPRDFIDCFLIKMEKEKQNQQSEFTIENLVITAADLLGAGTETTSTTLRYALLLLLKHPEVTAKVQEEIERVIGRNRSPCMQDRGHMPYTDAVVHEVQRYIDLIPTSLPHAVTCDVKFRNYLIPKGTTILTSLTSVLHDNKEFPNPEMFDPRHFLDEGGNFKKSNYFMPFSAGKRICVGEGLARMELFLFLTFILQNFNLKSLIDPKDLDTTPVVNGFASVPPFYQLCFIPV
Chain of Cytochrome P450 1A2 (Homo sapiens) (P05177 whole entry, looked up): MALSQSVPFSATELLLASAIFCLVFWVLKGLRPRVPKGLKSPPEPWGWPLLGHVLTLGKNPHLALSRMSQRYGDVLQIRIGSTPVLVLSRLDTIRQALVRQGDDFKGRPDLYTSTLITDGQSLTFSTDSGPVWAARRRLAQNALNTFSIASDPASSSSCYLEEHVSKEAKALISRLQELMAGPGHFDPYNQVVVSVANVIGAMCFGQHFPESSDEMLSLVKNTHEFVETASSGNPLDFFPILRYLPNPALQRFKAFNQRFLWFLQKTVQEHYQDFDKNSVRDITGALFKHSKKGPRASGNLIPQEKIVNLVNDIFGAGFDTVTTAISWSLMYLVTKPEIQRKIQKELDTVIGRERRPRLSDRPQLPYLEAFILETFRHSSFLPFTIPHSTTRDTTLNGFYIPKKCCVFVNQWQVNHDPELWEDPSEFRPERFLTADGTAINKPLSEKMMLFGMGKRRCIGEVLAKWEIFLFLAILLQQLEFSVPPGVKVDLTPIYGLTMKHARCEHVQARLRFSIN
Chain of Voltage-gated inwardly rectifying potassium channel KCNH2 (Homo sapiens) (Q12809 whole entry, looked up): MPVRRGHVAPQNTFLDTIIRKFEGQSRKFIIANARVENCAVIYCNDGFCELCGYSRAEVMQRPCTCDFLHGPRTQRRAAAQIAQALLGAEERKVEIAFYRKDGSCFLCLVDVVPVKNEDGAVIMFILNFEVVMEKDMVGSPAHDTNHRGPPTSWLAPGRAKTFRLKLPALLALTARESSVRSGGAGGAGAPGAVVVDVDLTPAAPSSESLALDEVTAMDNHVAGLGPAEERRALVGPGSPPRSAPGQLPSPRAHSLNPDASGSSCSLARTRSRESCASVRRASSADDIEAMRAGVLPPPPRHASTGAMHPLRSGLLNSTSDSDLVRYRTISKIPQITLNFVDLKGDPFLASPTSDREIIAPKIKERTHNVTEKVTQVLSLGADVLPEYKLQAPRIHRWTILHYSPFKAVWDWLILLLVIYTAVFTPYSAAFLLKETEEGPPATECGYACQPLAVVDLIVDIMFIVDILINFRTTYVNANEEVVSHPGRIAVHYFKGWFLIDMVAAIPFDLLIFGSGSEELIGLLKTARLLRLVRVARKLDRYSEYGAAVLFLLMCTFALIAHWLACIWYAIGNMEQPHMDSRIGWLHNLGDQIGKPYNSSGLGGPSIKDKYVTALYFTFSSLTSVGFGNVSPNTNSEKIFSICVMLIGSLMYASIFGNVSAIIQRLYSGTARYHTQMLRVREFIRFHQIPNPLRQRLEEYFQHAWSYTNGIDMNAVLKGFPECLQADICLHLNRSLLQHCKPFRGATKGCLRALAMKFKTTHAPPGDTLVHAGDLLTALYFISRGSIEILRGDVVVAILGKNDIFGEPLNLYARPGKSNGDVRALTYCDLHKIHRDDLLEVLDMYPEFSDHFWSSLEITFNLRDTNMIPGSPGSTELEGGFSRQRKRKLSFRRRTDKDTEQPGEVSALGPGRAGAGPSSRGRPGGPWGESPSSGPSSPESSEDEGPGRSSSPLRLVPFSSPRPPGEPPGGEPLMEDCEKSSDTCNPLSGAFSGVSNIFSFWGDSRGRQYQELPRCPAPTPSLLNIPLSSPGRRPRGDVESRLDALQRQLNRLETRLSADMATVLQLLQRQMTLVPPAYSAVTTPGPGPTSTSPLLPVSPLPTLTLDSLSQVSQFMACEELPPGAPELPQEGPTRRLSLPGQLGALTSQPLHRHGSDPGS
Chain of Cytochrome P450 2C9 (Homo sapiens) (P11712 whole entry, looked up): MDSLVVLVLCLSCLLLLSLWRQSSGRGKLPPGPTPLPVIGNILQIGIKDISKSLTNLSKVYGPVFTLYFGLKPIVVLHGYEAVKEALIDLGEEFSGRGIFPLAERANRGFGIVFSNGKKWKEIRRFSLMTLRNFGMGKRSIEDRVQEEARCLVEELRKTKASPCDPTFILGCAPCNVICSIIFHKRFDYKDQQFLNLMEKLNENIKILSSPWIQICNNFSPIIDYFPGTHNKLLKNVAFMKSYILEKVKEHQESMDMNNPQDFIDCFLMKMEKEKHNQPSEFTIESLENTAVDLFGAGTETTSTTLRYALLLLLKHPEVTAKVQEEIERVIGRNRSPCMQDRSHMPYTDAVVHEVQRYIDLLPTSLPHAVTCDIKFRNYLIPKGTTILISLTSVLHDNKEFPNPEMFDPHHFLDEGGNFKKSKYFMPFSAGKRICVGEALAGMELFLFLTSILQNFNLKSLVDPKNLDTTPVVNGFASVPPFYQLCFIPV
Chain of Cytochrome P450 3A4 (Homo sapiens) (P08684 whole entry, looked up): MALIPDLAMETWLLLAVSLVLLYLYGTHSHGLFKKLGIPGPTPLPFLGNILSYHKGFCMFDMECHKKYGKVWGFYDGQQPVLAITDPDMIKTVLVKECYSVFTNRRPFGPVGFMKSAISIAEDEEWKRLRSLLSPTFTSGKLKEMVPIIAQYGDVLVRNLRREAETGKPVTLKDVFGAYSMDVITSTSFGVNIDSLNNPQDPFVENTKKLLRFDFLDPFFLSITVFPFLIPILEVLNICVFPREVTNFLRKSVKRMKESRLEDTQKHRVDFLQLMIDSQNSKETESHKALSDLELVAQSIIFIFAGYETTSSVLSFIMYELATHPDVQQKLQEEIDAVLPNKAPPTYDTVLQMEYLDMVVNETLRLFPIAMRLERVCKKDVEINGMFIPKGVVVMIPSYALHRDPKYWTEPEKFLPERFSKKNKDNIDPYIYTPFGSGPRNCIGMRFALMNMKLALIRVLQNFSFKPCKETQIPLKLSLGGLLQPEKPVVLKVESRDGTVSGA

Take `NC(=O)Cc1cccc(C(=O)c2ccccc2)c1N`: the Potency in assay [1] is 34.7 µM (active); in assay [3] it was 15.5 µM (active). Moreover, the Potency entry in assay [2], in assay [4] and in assay [5] was “inactive” each time.

`CCNCCO`: the Potency entry in assay [1], in assay [2], in assay [3], in assay [4] and in assay [5] was “inactive” in each case.

Consider `CC(C)OC(C)C`, for which the Potency entry in assay [1], in assay [2], in assay [3], in assay [4] and in assay [5] was “inactive” throughout.

With `CC1(C)S[C@@H]2[C@H](NC(=O)C(C(=O)O)c3ccccc3)C(=O)N2[C@H]1C(=O)O` (some centres undefined), the Potency result in assay [1], in assay [2], in assay [3], in assay [4] and in assay [5] was “inactive” in each case.

Take `OCCN1CCN(CCO)CC1`: the Potency entry in assay [1], in assay [2], in assay [3], in assay [4] and in assay [5] was “inactive” throughout.

In the case of `COC(=O)c1ccc(OC)cc1`, the Potency result in assay [1], in assay [2] and in assay [5] was “inactive” each time. Also, in assay [3], the Potency is 35.6 µM (active).

For `NC/C=C/C(=O)O`, the Potency result in assay [1], in assay [2], in assay [3], in assay [4] and in assay [5] was “inactive” each time.

For `CCCCCCn1c(=O)c2c(ncn2C)n(C)c1=O`, the Potency in assay [1] is 30.9 µM (active); in assay [3] it was 15.5 µM (active). In addition, the Potency entry in assay [2], in assay [4] and in assay [5] was “inactive” each time.

As for `C[C@@H]1CN(c2c(F)c(N)c3c(=O)c(C(=O)O)cn(C4CC4)c3c2F)C[C@H](C)N1`, the results for the activity change, negative = inhibition in assay [1], in assay [4] and in assay [5] were 45.2% [at 23.6 µM], -2.21% [at 15.8 µM] and -3.59% [at 23.6 µM], respectively. In addition, the Potency entry in assay [2] and in assay [3] was “inactive” in each case.

`CCCCCCCCOC(=O)CCCCCCCCC(=O)OCCCCCCCC`: the Potency entry in assay [1], in assay [2], in assay [3], in assay [4] and in assay [5] was “inactive” in each case.

Turning to `Cc1ccc([N+](=O)[O-])cc1Cl`, the Potency entry in assay [1], in assay [2], in assay [3] and in assay [5] was “inactive” throughout.

As for `CCCN(CCC)C(=O)C(CCC(=O)O)NC(=O)c1ccccc1` (centres undefined), the Potency result in assay [1], in assay [2], in assay [3], in assay [4] and in assay [5] was “inactive” each time.

As to `CCc1cc(Cl)c(OC)c(C(=O)NC[C@@H]2CCCN2CC)c1O`, the Potency result in assay [1], in assay [2] and in assay [5] was “inactive” throughout. Also, the values for the Potency in assay [3] and in assay [4] were 12.9 µM (active) and 6.74 µM (active), respectively.

As for `N#CSCC(=O)O`, the Potency result in assay [1], in assay [2], in assay [3] and in assay [5] was “inactive” throughout.

With `OCc1ccccc1O`, the Potency result in assay [1], in assay [2], in assay [3], in assay [4] and in assay [5] was “inactive” each time.

For `C=Cc1ccccc1`, the Potency result in assay [1], in assay [2], in assay [3] and in assay [5] was “inactive” each time.

As to `CCOc1ccc(NC(N)=O)cc1`, the Potency entry in assay [1], in assay [2], in assay [4] and in assay [5] was “inactive” in each case. Further, the Potency in assay [3] was 35.6 µM (active).

Take `COc1ccc2nc(NC(=O)Nc3ccccc3)sc2c1`: the Potency in assay [1] was 21.9 µM (active); in assay [2] it was 15.5 µM (active); in assay [3], 12.3 µM (active). Besides, the Potency entry in assay [4] and in assay [5] was “inactive” each time.

Take `O=C1C=CC(=O)O1`: the Potency result in assay [1], in assay [2], in assay [3], in assay [4] and in assay [5] was “inactive” each time.

Consider `Cc1cc(S(=O)(=O)O)c(N)cc1Cl`, for which the results for the Potency in assay [1] and in assay [2] were 80.5 µM (active) and 28.6 µM (active), respectively. For the same compound, the Potency entry in assay [3], in assay [4] and in assay [5] was “inactive” throughout.

Turning to `CCCCCCOc1ccc(N)cc1`, the Potency was 2 µM (active) in assay [1], 22.4 µM (active) in assay [2], 3.99 µM (active) in assay [3] and 35.6 µM (active) in assay [5]. Besides, in assay [4], the Potency entry is “inactive”.

As for `CC1=CC(=O)CC(C)(C)C1=O`, the Potency entry in assay [1], in assay [2], in assay [3], in assay [4] and in assay [5] was “inactive” each time.

Turning to `Cc1cc2c(s1)Nc1ccccc1N=C2N1CCN(C)CC1`, the Potency entry in assay [1], in assay [2], in assay [3], in assay [4] and in assay [5] was “inactive” in each case.

In the case of `FC(F)(F)C(F)(F)C(F)(F)C(F)(F)C(F)(F)C(F)(F)C(F)(F)C(F)(F)Br`, the Potency result in assay [1], in assay [2], in assay [3], in assay [4] and in assay [5] was “inactive” each time.

As to `C=CCCC=C`, the Potency entry in assay [1], in assay [2], in assay [3], in assay [4] and in assay [5] was “inactive” in each case.

Turning to `CC(C)(C)C1CCCCC1=O` (centres undefined), the Potency entry in assay [1], in assay [2], in assay [3], in assay [4] and in assay [5] was “inactive” each time.

Take `O=C(O)C(=O)Cc1c[nH]c2ccccc12`: the Potency in assay [1] was 79.6 µM (active); in assay [2] it was 39.9 µM (active); in assay [3], 35.6 µM (active). Moreover, the Potency result in assay [4] and in assay [5] was “inactive” in each case.

Consider `CC1=C(O)C(=O)OC1C` (centres undefined), for which the Potency result in assay [1], in assay [2], in assay [3] and in assay [5] was “inactive” in each case.

Regarding `CC(C)(C)c1ccc(OC(=O)c2ccccc2O)cc1`, the Potency entry in assay [1], in assay [4] and in assay [5] was “inactive” each time. Further, the Potency is 31.7 µM (active) in assay [2] and 39.9 µM (active) in assay [3].

For `Oc1ccccc1F`, the Potency result in assay [1], in assay [2] and in assay [5] was “inactive” each time. Moreover, the Potency in assay [3] is 35.5 µM (active).

With `O=C(O)CN(CCN(CC(=O)O)CC(=O)O)CCN(CC(=O)O)CC(=O)O`, the results for the activity change, negative = inhibition in assay [1], in assay [4] and in assay [5] were 49.7% [at 23.6 µM], 6.28% [at 15.8 µM] and 10.1% [at 23.6 µM], respectively. In addition, the Potency result in assay [2] and in assay [3] was “inactive” throughout.
